This note sets out measurements from PubChem BioAssay (Tox21).

Each structure is given as a SMILES string. Records with an inconclusive call do not appear. A call without a number means that no potency is given here. A number with no mark means an inactive call. Activity calls are given as the source filed them. The call rests on the fitted dose curve.
Potency means the concentration at half of the fitted maximal effect.

This experiment is described as follows: qHTS assay to identify small molecule agonists of the progesterone receptor (PR) signaling pathway - cell viability counter screen (AID 1346799). Further: nearly all actives have a fitted effect of over 45% in size. The conditions noted are these: PR-UAS-bla HEK293T viability, CellTiter-Glo luminescence, 16 h; series mostly up to 92.4 µM. From the text:
National Center for Advancing Translational Sciences [NCATS]
NIH Chemical Genomics Center [NCGC]
U.S. Environmental Protection Agency [EPA]
National Institutes of Environmental Health Sciences [NIEHS]
National Toxicology Program [NTP]
U.S. Food and Drug Administration [FDA]
Progesterone receptor (PR), a nuclear hormone receptor, plays an important role in development, metabolic homeostasis and reproduction. It is activated by the steroid hormone progesterone. Endocrine disrupting chemicals (EDCs) and their interactions with steroid hormone receptors like PR causes disruption of normal endocrine function. To identify the compounds that stimulate PR signaling, a PR-UAS-bla GripTite cell line i.e. PR-UAS-bla HEK293T (Invitrogen, Carlsbad, CA, USA) containing a beta-lactamase reporter gene under the control of an UAS response element was used to screen Tox21 10K compound library. The cytotoxicity of the Tox21 compound library against the PR-bla cell line was tested in parallel by measuring the cell viability using CellTiter-Glo assay in the same wells.
Tox21 Assay Protocol Summary:
PR-UAS-bla HEK293T cells were dispensed at 3,000 cells/5 uL of assay medium containing 2% charcoal stripped FBS per well into black wall/clear-bottom 1536-well plates using a Multidrop Combi (ThermoFisher Scientific, Waltham, MA) dispenser. After the assay plates were incubated at a 37C and 5% CO2 for 6 hr, 23 nL of compounds dissolved in DMSO, positive controls or DMSO only was transferred to the assay plate by a Pintool station (Kalypsys, San Diego, CA). The plates were incubated at 37C and 5% CO2 for 16 hr. Then 1 uL of LiveBLAzer B/G FRET substrate was added using a Flying Reagent Dispenser (FRD, Aurora Discovery, San Diego, CA), the plates were incubated at room temperature for 2 hours, and fluorescence intensity was measured by an Envision plate reader (PerkinElmer, Shelton, CT). For cell viability readout that measures cytotoxicity, 4 uL/well of CellTiter-Glo reagent was added into the assay plates using a FRD. After 30 min incubation at room temperature, the luminescence intensity in the plates was measured using a ViewLux (PerkinElmer) plate reader.
Consider `C=C(C)C1CCC(C)CC1O` (stereo not given), for which the Potency entry was “inactive”.

Take `c1ccc2c(c1)-c1ccc3ccc4cccc5cc-2c1c3c45`: the Potency entry is “inactive”.

In the case of `CC1(C)[C@H](C(=O)OCc2cccc(Oc3ccccc3)c2)[C@@H]1C=C(Cl)Cl`, the Potency entry was “inactive”.

`CSc1ccc(O)cc1C`: the Potency result was “inactive”.

Regarding `CC1CCC(C(C)(C)O)CC1` (stereo not given), the Potency result was “inactive”.

Take `Cc1cccc2c1ccc1ccccc12`: the Potency result is “inactive”.

Consider `C=CC(=O)OCC(Br)CBr` (stereo not given), for which the Potency entry was “inactive”.

As to `Cc1ccc2n[nH]nc2c1`, the Potency entry is “inactive”.

Regarding `CCCCCCCCCCCCS(=O)(=O)Cl`, the activity change, negative = cytotoxicity is -21.2% [at 19 µM].

Regarding `[Cl][Eu]([Cl])[Cl]`, the Potency entry was “inactive”.

As to `CCCCCCCCCCCCCCCCC(C(=O)O)C(O)(CC(=O)O)C(=O)O` (stereo not given), the Potency entry is “inactive”.

On to `CCCCCN=C(N)N/N=C/c1c[nH]c2ccc(OC)cc12`, for which the Potency is 16.8 µM (active).

Regarding `C/C=C/C(=O)OCC(C)C`, the Potency result was “inactive”.

Turning to `C=CC(=O)OCCOC1C2CCC1C1CC=CC12` (stereo not given), the activity change, negative = cytotoxicity is 1.19% [at 19 µM].

On to `Cc1ccc2nc(-c3ccc(N)cc3)sc2c1S(=O)(=O)O`, for which the Potency entry is “inactive”.

For the compound `Clc1cccc(Cl)n1`, the Potency entry was “inactive”.

For `C=Cc1ccc(O)c(OC)c1`, the Potency entry was “inactive”.

With `N#Cc1ccc(C/C(=N/NC(=O)Nc2ccc(OC(F)(F)F)cc2)c2cccc(C(F)(F)F)c2)cc1`, the Potency entry is “inactive”.

For the compound `[Cl][Sc]([Cl])[Cl]`, the Potency result was “inactive”.

With `CCCC(C)C=O` (stereo not given), the Potency result was “inactive”.

On to `CCCCCCCCCCCC(=O)Cl`, for which the Potency entry was “inactive”.

On to `COC(=O)c1ccc([N+](=O)[O-])cc1`, for which the Potency result was “inactive”.

As for `O=[N+]([O-])c1ccc(O)c2ncccc12`, the Potency result was “inactive”.

Consider `Cn1c(=O)[nH]c2ncn(C)c2c1=O`, for which the Potency result is “inactive”.

On to `NCc1cccc(C2CCN(C(=O)c3ccc(C#Cc4ccccc4F)o3)CC2)c1`, for which the Potency was 61.1 µM (active).

On to `CC(O)(c1ccc(Cl)cc1)c1ccc(Cl)cc1`, for which the Potency result is “inactive”.

On to `COc1cccc(-c2ccc(/C=C\CN3CCCCCC3)cc2Cl)c1`, for which the Potency result is “inactive”.

Turning to `CCOC(=O)[C@H](O)[C@@H](O)C(=O)OCC`, the Potency result was “inactive”.

For the compound `COc1cc(OC)nc(NC(=O)NS(=O)(=O)Nc2ccccc2C(=O)N(C)C)n1`, the Potency entry is “inactive”.

As to `C=C(C)CCO`, the Potency result is “inactive”.

For `NC(=O)C1CO1` (stereo not given), the Potency result is “inactive”.

In the case of `CCOC(=O)OC(=O)OCC`, the Potency entry is “inactive”.

`CCc1cccc(C)c1N(C(=O)CS(=O)(=O)O)C(C)COC` (stereo not given): the Potency result was “inactive”.

On to `C=COCCCC`, for which the Potency entry is “inactive”.

Regarding `Oc1cccc2c(O)cccc12`, the Potency result was “inactive”.

With `Nc1ccc(Cl)c([N+](=O)[O-])c1`, the Potency result was “inactive”.

Regarding `CN(C/C=C/c1ccccc1)Cc1cccc2ccccc12`, the Potency entry was “inactive”.

With `CCc1c(C)cc(N)c(CC)c1N`, the Potency entry is “inactive”.

With `O=C(CCCCCCCCc1cccnc1)N1CCC(C=C(c2ccccc2)c2ccccc2)CC1`, the Potency is 30.6 µM (active).

With `CO[Si](OC)(c1ccccc1)c1ccccc1`, the Potency result was “inactive”.
